From PubChem BioAssay (Tox21)
Inconclusive results are not listed. Calls of active or inactive are those of the source. Unless noted, the call rests on the fitted dose curve.

Tests used:
[1] = Nuclear factor erythroid 2-related factor 2/antioxidant responsive element (Nrf2/ARE) small molecule agonists: qHTS cell viability counter screen in human keratinocytes (AID 1919968; active means well fitted curve in the direction sought with a large enough effect in the repeat runs; an effect the other way counts as inactive or inconclusive; further: nearly all actives have a fitted effect of over 55% in size; further: potency means the concentration at half of the fitted maximal effect)
In short: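 Fluorescence read-out from CellTiter-Fluor after 1 h at 37 C. Wells held HaCaT-derived ARE-luciferase reporter cells (1,500/well) treated 23 h with DMSO-dissolved compounds. Run in the same wells as the luciferase agonist read.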

[2] = Nuclear factor erythroid 2-related factor 2/antioxidant responsive element (Nrf2/ARE) small molecule agonists: luciferase reporter gene qHTS assay in human keratinocytes (AID 1919969); further: nearly all actives have a fitted effect of over 35% in size; further: potency means the concentration at half of the fitted maximal effect
[3] = target: KiSS-1 receptor (Homo sapiens) (UniProt Q969F8); assay: Human kisspeptin (KISS1R) small molecule agonists, calcium flux assay in KISS1R-HEK293 cells (AID 1920064; active means well fitted curve in the direction sought with a large enough effect in the repeat runs; an effect the other way counts as inactive or inconclusive)
In short: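 Calcium flux read-out: kinetic fluorescence at Ex/Em=480/540, 1 s intervals over 3 min, after pin-tool compound addition to dye-loaded KISS1R-HEK293 cells. Fifteen concentrations, triplicates.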

[4] = G protein-coupled receptor (GPCR) small molecule agonists, calcium flux assay: HEK293 wild type cell line counter screen (AID 1920065)
In short: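 Agonist mode; 18 h seeding at 37 C, 1 h dye load at 37 C; compounds pinned from DMSO, ATP as positive control; kinetic fluorescence 480/540 nm, 3 min, 1 s reads; 15 concentrations, triplicate.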

[5] = p53 small molecule agonists, cell-based qHTS assay with human liver microsomes (AID 1963577);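 further: p53 response element beta-lactamase reporter cells with liver microsomes plus NADPH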
In short: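 Steps: plate p53RE-bla cells, incubate 5 h at 37 C; add compound in DMSO; add microsomes (0.5 mg/mL final) and NADPH (0.5 mg/mL final); incubate 16 h at 37 C; add LiveBLAzer, 2 h RT; read fluorescence.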

[6] = p53 small molecule agonists, cell-based qHTS assay with rat liver microsomes (AID 1963578)
In short: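 Metabolic activation is supplied by rat liver microsomes with NADPH (each 0.5 mg/mL final). p53RE-bla cells incubate with compound 16 h at 37 C; reporter activity is measured by LiveBLAzer fluorescence.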

[7] = p53 small molecule agonists, cell-based qHTS assay with human liver microsomes: qHTS cell viability counter screen (AID 1963579); further: nearly all actives have a fitted effect of over 45% in size
In short: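 After the 460/530 nm beta-lactamase read, CellTiter-Glo was added to the same wells and luminescence measured after 30 min at room temperature, giving viability of p53RE-bla cells treated 16 h with compounds plus microsomes and NADPH.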

[8] = p53 small molecule agonists, cell-based qHTS assay with rat liver microsomes: qHTS cell viability counter screen (AID 1963580); further: nearly all actives have a fitted effect of over 45% in size; further: potency means the concentration at half of the fitted maximal effect
In short: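 Luminescent ATP readout (CellTiter-Glo, 30 min at room temperature) reports viability of p53RE-bla HCT-116 cells after 16 h at 37 C with test compounds under metabolic activation by rat liver microsomes and NADPH at 0.5 mg/mL final each.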

[9] = p53 small molecule agonists, cell-based qHTS assay: qHTS cell viability counter screen (AID 1963581); further: nearly all actives have a fitted effect of over 45% in size
In short: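 Cytotoxicity read-out: ATP-based luminescence (CellTiter-Glo, 30 min RT) measured in the same wells as the p53 reporter assay, HCT-116 p53RE-bla cells, 16 h compound exposure at 37 C.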

[10] = target: 5-hydroxytryptamine receptor 2A (Homo sapiens) (UniProt P28223); assay: 5-hydroxytryptamine receptor 2A (HTR2A) small molecule antagonists, cell-based qHTS assay (AID 1963586); further: nearly all actives have a fitted effect of over 45% in size; further: potency means the concentration at half of the fitted maximal effect
In short: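 CHO cells stably expressing human HTR2A were plated for 18 h at 37 C, then loaded with calcium dye for 1 h. Compounds were preincubated 5 min at room temperature before DOI (4 nM solution) was added. Kinetic fluorescence was read for 3 min.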

[11] = target: 5-hydroxytryptamine receptor 2A (Homo sapiens) (UniProt P28223); assay: 5-hydroxytryptamine receptor 2A (HTR2A) small molecule agonists, cell-based qHTS assay (AID 1963587); further: nearly all actives have a fitted effect of over 30% in size; further: potency means the concentration at half of the fitted maximal effect
In short: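 HTR2A-CHO cells, plated 18 h at 37 C/5% CO2, dye-loaded 1 h at 37 C; compounds in DMSO added by pin tool (agonist mode). Intracellular calcium flux read as kinetic fluorescence on FDSS over 2 min at 1 s intervals.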

[12] = target: Muscarinic acetylcholine receptor M1 (Homo sapiens) (UniProt P11229); assay: Cholinergic receptor muscarinic 1 (CHRM1) small molecule agonists, cell-based qHTS assay (AID 1963589); further: nearly all actives have a fitted effect of over 35% in size
In short: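 Calcium flux read-out: kinetic fluorescence at 1 sec intervals after pin-tool compound addition to dye-loaded CHRM1-CHO cells (human M1). Agonist mode; 15 concentrations tested in triplicate independent runs.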

[13] = cAMP Responsive Elements (CRE) small molecule agonists, cell-based qHTS assay (AID 1963590)
In short: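 Beta-lactamase reporter readout: LiveBLAzer B/G FRET substrate, 2 h at room temperature, added after 3 h compound treatment of CRE-bla HEK 293T cells at 37 C/5% CO2.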

[14] = cAMP Responsive Elements (CRE) small molecule antagonists, cell-based qHTS assay (AID 1963591; active means well fitted inhibition curve with a large enough effect in the signal ratio in the repeat runs, not every such curve was filed as active; the % refers to the signal ratio; further: potency means the concentration at half of the fitted maximal effect)
In short: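 HEK293T CRE-bla; 18 h preincubation; compound pin-transfer; NKH477 0.25 uM final, 3 h, 37 C; LiveBLAzer FRET substrate 2 h RT.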

[15] = target: Beta-2 adrenergic receptor (Homo sapiens) (UniProt P07550); assay: Adrenergic beta2 receptor (ADRB2) small molecule antagonists, cell-based qHTS assay (AID 1963592); further: series mostly up to about 92 µM; nearly all actives have a fitted effect of over 50% in size
In short: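 Assay format: CHO-ADRB2 cells, 18-20hr seeding at 37C/5% CO2, then compound plus 1nM isoproterenol agonist mix for 0.5hr RT. Homogeneous time-resolved fluorescence cAMP detection after 1hr, expressed as 665/615 nm ratio.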

[16] = target: D(2) dopamine receptor (Homo sapiens) (UniProt P14416); assay: Dopamine D2 receptor (DRD2) small molecule agonists, cell-based qHTS assay (AID 1963594); further: nearly all actives have a fitted effect of over 35% in size
In short: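 HEK293 cells stably expressing DRD2 were cultured 24 h at 37 C, then given Ro20-1724 (0.1 mM final) and compounds for 10 min at room temperature. NKH477 (200nM) was then added for 30 min. cAMP was read by HTRF.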

[17] = target: D(2) dopamine receptor (Homo sapiens) (UniProt P14416); assay: Dopamine D2 receptor (DRD2) small molecule antagonists, cell-based qHTS assay (AID 1963595; active means well fitted inhibition curve with a large enough effect in the signal ratio in the repeat runs, with a control signal flat; the % refers to the signal ratio; further: potency means the concentration at half of the fitted maximal effect)
In short: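 DRD2-HEK293; 0.1 mM Ro20-1724; cpd 10 min RT; NKH477 200 nM + quinpirole 12 nM, 30 min RT; HTRF cAMP (cAMP-d2/anti-cAMP cryptate), 665/620 nm ratio after 1 h.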

[18] = target: Muscarinic acetylcholine receptor M1 (Homo sapiens) (UniProt P11229); assay: Cholinergic receptor muscarinic 1 (CHRM1) small molecule antagonists, cell-based qHTS assay (AID 1963588); further: nearly all actives have a fitted effect of over 40% in size; further: potency means the concentration at half of the fitted maximal effect
In short: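 Compounds were tested at 15 concentrations in three independent runs. Dye-loaded CHRM1-CHO cells were exposed 5 min at room temperature before stimulation by acetylcholine added at 50nM. Intracellular calcium was read kinetically on FDSS for 3 min.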

[19] = p53 small molecule agonists, cell-based qHTS assay (AID 1963582; active means well fitted activation curve with a large enough effect in the signal ratio in the repeat runs, not every such curve was filed as active; the % refers to the signal ratio)
In short: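 Fluorescence intensity read-out of a beta-lactamase reporter under a p53 response element. Cells were exposed to DMSO-dissolved compounds for 16 h at 37 C, then developed with FRET substrate for 2 h at RT.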
On the % scale 0 is the no-effect control and ±100 the full control effect.

D(2) dopamine receptor (Homo sapiens), sequence (P14416 whole entry, looked up): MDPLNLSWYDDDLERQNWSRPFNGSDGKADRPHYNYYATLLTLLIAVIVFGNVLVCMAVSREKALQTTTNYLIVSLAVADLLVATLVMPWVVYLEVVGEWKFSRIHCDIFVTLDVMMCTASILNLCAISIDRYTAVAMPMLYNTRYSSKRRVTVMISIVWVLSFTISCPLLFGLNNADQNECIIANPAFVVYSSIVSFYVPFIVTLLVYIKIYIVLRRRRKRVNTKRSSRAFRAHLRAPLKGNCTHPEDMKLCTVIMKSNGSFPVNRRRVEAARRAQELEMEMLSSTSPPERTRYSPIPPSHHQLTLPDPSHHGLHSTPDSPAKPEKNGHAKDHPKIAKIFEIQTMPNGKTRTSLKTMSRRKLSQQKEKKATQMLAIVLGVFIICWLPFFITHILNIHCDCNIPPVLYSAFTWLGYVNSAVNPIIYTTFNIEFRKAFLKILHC
Beta-2 adrenergic receptor (Homo sapiens), sequence (P07550 whole entry, looked up): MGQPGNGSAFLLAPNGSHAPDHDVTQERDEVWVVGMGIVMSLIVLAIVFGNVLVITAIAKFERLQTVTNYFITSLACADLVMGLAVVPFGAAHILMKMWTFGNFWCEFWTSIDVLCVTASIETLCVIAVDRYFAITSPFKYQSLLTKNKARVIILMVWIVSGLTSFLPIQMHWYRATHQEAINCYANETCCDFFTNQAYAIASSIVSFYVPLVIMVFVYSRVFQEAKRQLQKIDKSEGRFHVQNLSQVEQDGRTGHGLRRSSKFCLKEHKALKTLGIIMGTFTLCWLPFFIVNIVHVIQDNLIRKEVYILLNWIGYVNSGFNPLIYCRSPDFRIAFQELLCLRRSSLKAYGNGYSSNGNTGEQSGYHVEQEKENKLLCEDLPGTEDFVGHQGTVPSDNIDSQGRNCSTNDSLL
KiSS-1 receptor (Homo sapiens), sequence (Q969F8 whole entry, looked up): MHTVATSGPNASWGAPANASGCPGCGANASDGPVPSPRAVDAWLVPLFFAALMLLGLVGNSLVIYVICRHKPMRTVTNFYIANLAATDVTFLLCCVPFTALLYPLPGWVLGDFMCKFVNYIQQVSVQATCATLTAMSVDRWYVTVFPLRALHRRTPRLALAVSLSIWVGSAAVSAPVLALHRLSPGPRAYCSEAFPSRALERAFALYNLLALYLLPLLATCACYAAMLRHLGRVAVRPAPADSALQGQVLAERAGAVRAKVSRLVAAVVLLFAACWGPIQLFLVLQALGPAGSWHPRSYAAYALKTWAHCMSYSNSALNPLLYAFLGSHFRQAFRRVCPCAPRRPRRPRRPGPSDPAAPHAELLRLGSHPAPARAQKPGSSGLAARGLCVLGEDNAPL
5-hydroxytryptamine receptor 2A (Homo sapiens), sequence (P28223 whole entry, looked up): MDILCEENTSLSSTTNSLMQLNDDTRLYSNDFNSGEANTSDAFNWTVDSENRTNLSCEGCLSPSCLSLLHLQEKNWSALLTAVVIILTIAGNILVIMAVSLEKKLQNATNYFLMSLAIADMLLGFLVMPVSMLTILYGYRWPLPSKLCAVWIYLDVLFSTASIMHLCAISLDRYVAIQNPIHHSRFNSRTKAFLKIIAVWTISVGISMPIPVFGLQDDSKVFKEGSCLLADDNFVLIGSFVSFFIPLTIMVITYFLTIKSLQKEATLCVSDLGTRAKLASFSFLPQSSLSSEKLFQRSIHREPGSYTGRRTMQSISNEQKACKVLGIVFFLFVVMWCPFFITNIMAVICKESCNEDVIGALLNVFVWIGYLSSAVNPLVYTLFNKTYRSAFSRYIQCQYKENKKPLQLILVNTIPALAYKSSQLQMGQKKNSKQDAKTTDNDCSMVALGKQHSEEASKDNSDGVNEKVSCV
Muscarinic acetylcholine receptor M1 (Homo sapiens), sequence (P11229 whole entry, looked up): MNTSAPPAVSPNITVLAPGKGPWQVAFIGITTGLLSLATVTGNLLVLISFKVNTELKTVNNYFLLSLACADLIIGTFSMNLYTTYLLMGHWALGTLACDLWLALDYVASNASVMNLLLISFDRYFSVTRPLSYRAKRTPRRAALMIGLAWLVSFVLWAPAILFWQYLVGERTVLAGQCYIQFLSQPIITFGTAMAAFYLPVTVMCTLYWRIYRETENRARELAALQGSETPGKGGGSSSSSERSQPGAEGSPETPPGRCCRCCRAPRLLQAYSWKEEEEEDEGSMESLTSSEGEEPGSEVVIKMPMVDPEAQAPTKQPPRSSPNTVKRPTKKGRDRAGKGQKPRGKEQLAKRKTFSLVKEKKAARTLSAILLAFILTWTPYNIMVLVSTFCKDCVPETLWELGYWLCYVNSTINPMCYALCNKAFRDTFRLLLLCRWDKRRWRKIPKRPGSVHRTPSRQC

CC(C)(C#N)C(C)(C)C#N
inactive: Potency [1] | Potency [2] | Potency [3] | Potency [4] | Potency [5] | Potency [6] | Potency [7] | Potency [8] | Potency [9] | Potency [10] | Potency [11] | Potency [12] | Potency [13] | Potency [14] | Potency [15] | Potency [16] | Potency [17]

CN1CCN(C(=O)O[C@H]2c3nccnc3C(=O)N2c2ccc(Cl)cn2)CC1
inactive: Potency [1] | Potency [2] | Potency [3] | Potency [4] | Potency [5] | Potency [8] | Potency [9] | Potency [10] | Potency [11] | Potency [18] | Potency [14] | Potency [15] | Potency [17]

ClCC(Cl)Cl
inactive: Potency [1] | Potency [2] | Potency [3] | Potency [4] | Potency [5] | Potency [6] | Potency [7] | Potency [8] | Potency [9] | Potency [19] | Potency [13] | Potency [14] | Potency [15] | Potency [16] | Potency [17]

CCN(CC)CCc1c[nH]c2ccccc12
inactive: Potency [1] | Potency [2] | Potency [3] | Potency [4] | Potency [5] | Potency [6] | Potency [7] | Potency [8] | Potency [19] | Potency [18] | Potency [12] | Potency [13] | Potency [14] | Potency [16] | Potency [17]
active: Potency [10] 0.0221 µM | Potency [11] 0.0091 µM

C[CH2][Hg][N]1C(=O)C2C(C1=O)C1(Cl)C(Cl)=C(Cl)C2(Cl)C1(Cl)Cl (stereo not given)
inactive: activation [3] 13.3% [at 15.8 µM] | activation [4] -0.0279% [at 11.8 µM] | activation [5] -12.1% [at 13.5 µM] | activation [6] -6.79% [at 13.6 µM] | activity, negative = inhibition [10] 14.2% [at 12.7 µM] | activity, negative = inhibition [18] -14.4% [at 12.6 µM] | activity change, negative = inhibition [15] -18.8% [at 19 µM] | activity change, negative = inhibition [17] 2.84% [at 18.9 µM]
active: Potency [1] 5.17 µM | Potency [2] 2.91 µM | Potency [11] 10.4 µM

CCCCCCCCCC[N+](C)(C)CCCCCCCCCC
active: Potency [1] 27.3 µM | Potency [8] 45.8 µM | Potency [18] 10.6 µM | Potency [14] 43.3 µM | Potency [17] 27.3 µM
inactive: Potency [2] | Potency [3] | Potency [4] | Potency [5] | Potency [6] | Potency [10] | Potency [16]

CCN1CCCC1CNC(=O)C(O)(c1ccccc1)c1ccccc1 (stereo not given)
inactive: Potency [1] | Potency [2] | Potency [3] | Potency [4] | Potency [5] | Potency [6] | Potency [8] | Potency [9] | Potency [19] | Potency [12] | Potency [13] | Potency [14] | Potency [15] | Potency [16] | Potency [17]
active: Potency [11] 2.68 µM | Potency [18] 0.0918 µM

O=NN(CCO)CCO
inactive: Potency [1] | Potency [2] | Potency [3] | Potency [4] | Potency [5] | Potency [6] | Potency [7] | Potency [8] | Potency [9] | Potency [19] | Potency [11] | Potency [18] | Potency [12] | Potency [13] | Potency [14] | Potency [15] | Potency [16] | Potency [17]
